Assay results from ChEMBL document CHEMBL3988442, “University of Dundee, Small-Polar-MMV Screening Library” (2021).
In all, about 69,000 compounds went through this assay and about 1,000 (1.4%) showed an effect of 50% or more. The sample holds strong results, similar compounds and a random draw of the others, so the mix is not that of the screen.

Test system: Leishmania donovani
Assay: Leishmania intramacrophage assay
Format: functional, organism-based
Parameters: scale not given: in the data most compounds retested in dose-response had high values

SMILES	Percent Effect (30.3 µM, […]) [%]	Percent Effect (30 µM, 30.03 µM) [%]
Cn1cncc1CN1CCCC1c1cncc(Oc2ccc(Cl)cc2)n1 (centres undefined)	60.52	
CCCc1cc(NCCCC2CCOC2)n2nccc2n1 (centres undefined)	32.07	
Cc1cccc(=O)n1CCCNc1ncnc2c1CCNCC2	9.317	
O=C(CCc1ccco1)NS(=O)(=O)N1CCOc2ccccc21	39.68	
COc1ccc(OC)c(Nc2nc3c(C)nn(C)c3c(=O)n2C)c1	46.31	
c1cncc(-c2noc(CCNc3ncnc4c3CCNCC4)n2)c1	24.85	
CCOc1ccc(NC(=O)c2cnc(N3CCCC3)nc2C)cc1		16.9
CC(C)N(C)C(=O)C1CSCN1S(=O)(=O)c1cc(Cl)ccc1Cl (centres undefined)	6.679	
CC(C)Cc1cc(CC2(NCc3ccccc3Cl)COC2)no1	8.785	
CCc1nc(N)sc1C(=O)N1CCCC(COc2cccc(C)c2)C1 (centres undefined)	-12.25	
Cc1ccccc1CC1(CO)CCCN(c2ncccc2C#N)C1 (centres undefined)		15.87
CCc1nccn1-c1cccc(C2CCCN2)n1.Cl.Cl (centres undefined)	6.16	
O=C(c1cccnc1)N1CCC2(CNS(=O)(=O)c3cnccc3O2)C1 (centres undefined)	9.418	
Cc1nccn1Cc1nnc(C2CCN(c3ccncc3F)CC2)n1C	4.988	
O=C(Cn1ccc2cc(Br)ccc21)NC[C@@H]1CCCN2CCCC[C@H]12	50.79	
Cc1csc(N2CCN(Cc3cnc(C)s3)CC2C)n1 (centres undefined)		50.44
Cc1nc(CN2CCc3ncnc(-c4ccncc4)c3CC2)cs1.O=C(O)C(F)(F)F.O=C(O)C(F)(F)F	3.502	
c1nc2c(c(NC3COC4(CCCC4)C3)n1)CCNCC2 (centres undefined)	-7.058	
Fc1cccc(-c2cccc(N3CCC(NC4CCCOC4)CC3)c2)c1 (centres undefined)	98.85	
Cc1ccc2c(ccn2CC(=O)NC[C@@H]2CCCN3CCCC[C@H]23)c1		26.96
Cc1nc(CNCc2cccc(OC34CCCN(CC3)C4)c2)n[nH]1 (centres undefined)	36.42	
Cn1cc(C2CC(=O)NC23CCN(C(=O)c2cccnc2)CC3)cn1.O=C(O)C(F)(F)F (centres undefined)	56.16	
Cc1nn(C)cc1-c1cc(C(F)(F)F)nc(NC2CCN(C)CC2)n1	7.809	
COc1cccc2c1OCC(CNc1cc(N)nc(SC)n1)C2 (centres undefined)	21.08	
CCC(=O)c1ccccc1NN1c2ccccc2C(=O)C1(C)OC (centres undefined)	62.96	
CC(C)Nc1cccc(C(=O)NCC(O)c2cccc(F)c2)c1 (centres undefined)	8.412	
COc1ncc(-c2cc(-c3ccn(C)c3)nc(N)c2C#N)cn1	4.864	
O=C(NCCc1ccc(F)cc1)C1CN(C(=O)Cn2cncn2)C1	19.84	
Cc1cc(C)n(CC2CCCCN2CC(=O)N(C)Cc2ccco2)n1 (centres undefined)	-27.36	
